# Inconclusive results are not listed. Entries that show only a call come without a potency. Activity calls are given as the source filed them. Calls come from the whole dose curve; as a rule, active = well fitted cell-killing curve with a large enough effect; inconclusive = small, poorly fitted or top-dose-only effect; inactive = flat fitted curve, though single readings scatter.
# Experiment: Cell Viability - LYMP2-018 (AID 985);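 note: compound exposure lasted 24 hr at 37 °C; nearly all actives have a fitted effect of over 50% in size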
# Conditions: LYMP2-018 lymphoblastoid cells, viability (qHTS); series mostly up to 92.2 µM
# Procedure, shortened: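 Luminescent ATP signal (CellTiter-Glo, read after 30 min at room temperature) reports viable cells after 24 hr compound treatment at 37 C. Concentration-response data were fitted to the standard Hill equation for AC50.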
row,SMILES,Potency
1,CC=O,inactive
2,Cc1cc([N+](=O)[O-])ccc1N,inactive
3,Nc1nc2ccccc2[nH]1,inactive
4,NC(=O)c1ccccc1[N+](=O)[O-],inactive
5,COc1ccc(N)c(C)c1,inactive
6,Oc1cccc(Nc2ccccc2)c1,inactive
7,O=C(O)c1cccc(Cl)c1Cl,inactive
8,O=C(O)CNC(=O)c1ccc(CO)o1,inactive
9,Nc1cccc2c(=O)[nH][nH]c(=O)c12,inactive
10,CCOc1cccc(N)c1,inactive
11,CCC(C)(C)C(=O)O,inactive
12,ICCc1ccccc1,inactive
13,FC(F)(F)c1cccc(Cl)c1,inactive
14,CCNS(=O)(=O)c1ccc(C)cc1,inactive
15,CCOc1ccccc1N,inactive
16,C=CC(=O)NC(C)C,inactive
17,CCCCCCO,inactive
18,CC(=O)Nc1ccccc1C,inactive
19,COc1ccc(N=[N+]([O-])c2ccc(OC)cc2)cc1,inactive
20,Oc1c(Cl)ccc(Cl)c1Cl,inactive
21,CN(C)CCCNCCCN,inactive
22,CC(=C/C=C/C(C)=C/C=C/C=C(C)/C=C/C=C(C)/C=C/C(=O)O)/C=C/C(=O)O,inactive
23,Cc1cccc(C(=O)O)c1,inactive
24,Cc1ccc2ncccc2c1,inactive
25,Nc1cccc(C(F)(F)F)c1,inactive
26,CC(=O)c1cccc([N+](=O)[O-])c1,inactive
27,CNC(=O)c1ccccc1,inactive
28,O=[N+]([O-])c1cccc(C(F)(F)F)c1,inactive
29,CCC(C)(C)OC,inactive
30,NC(N)=S,inactive

# Experiment: Cell Viability - LYMP2-020 (AID 986); note: nearly all actives have a fitted effect of over 55% in size
# Conditions: series mostly up to 92.2 µM
# Procedure, shortened: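 Luminescent ATP signal (CellTiter-Glo, 30 min at room temperature) is the read-out after 24 h compound treatment of lymphoblastoid cells at 37 C. AC50 values come from Hill-equation fits across concentrations.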
row,SMILES,Potency
1,CC=O,inactive
2,Cc1ccc(CO)cc1,inactive
3,Cc1cc([N+](=O)[O-])ccc1N,inactive
4,Clc1cc(Cl)cc(Cl)c1,inactive
5,Nc1nc2ccccc2[nH]1,inactive
6,NC(=O)c1ccccc1[N+](=O)[O-],inactive
7,COc1ccc(N)c(C)c1,inactive
8,Oc1cccc(Nc2ccccc2)c1,inactive
9,O=C(O)c1cccc(Cl)c1Cl,inactive
10,O=C(O)CNC(=O)c1ccc(CO)o1,inactive
11,Nc1cccc2c(=O)[nH][nH]c(=O)c12,inactive
12,CCOc1cccc(N)c1,inactive
13,CCC(C)(C)C(=O)O,inactive
14,ICCc1ccccc1,inactive
15,COc1ccc(OC)cc1,inactive
16,FC(F)(F)c1cccc(Cl)c1,inactive
17,CCNS(=O)(=O)c1ccc(C)cc1,inactive
18,CCOc1ccccc1N,inactive
19,C=CC(=O)NC(C)C,inactive
20,Cc1ccc2cccnc2c1,inactive

row,SMILES,Potency
1,CCCCCCO,inactive
2,CC(=O)Nc1ccccc1C,inactive
3,CC(C)(c1cc(Br)c(OCC(Br)CBr)c(Br)c1)c1cc(Br)c(OCC(Br)CBr)c(Br)c1 (centres undefined),inactive
4,COc1ccc(N=[N+]([O-])c2ccc(OC)cc2)cc1,inactive
5,CNc1ccccc1,inactive
6,Oc1c(Cl)ccc(Cl)c1Cl,inactive
7,CN(C)CCCNCCCN,inactive
8,O=C(Cl)c1cccc([N+](=O)[O-])c1,inactive
9,CC(=C/C=C/C(C)=C/C=C/C=C(C)/C=C/C=C(C)/C=C/C(=O)O)/C=C/C(=O)O,inactive
10,Cc1cccc(C(=O)O)c1,inactive
11,Cc1ccc2ncccc2c1,inactive
12,Nc1cccc(C(F)(F)F)c1,inactive
13,O=Cc1ccc(C(=O)O)cc1,inactive
14,NC(=O)/N=N/C(N)=O,inactive
15,CC(=O)c1cccc([N+](=O)[O-])c1,inactive
16,CNC(=O)c1ccccc1,inactive
17,O=[N+]([O-])c1cccc(C(F)(F)F)c1,inactive
18,CCC(C)(C)OC,inactive
19,NC(N)=S,inactive
